From PubChem BioAssay AID449762 (Southern Research Specialized Biocontainment Screening …, 2010)
Out of some 330,000 compounds screened, about 1,900 (0.58%) were called active. Inconclusive results (about 4%) are left out. Only a sample is shown. Measured potencies and affinities stand elsewhere. A number with no mark means an inactive call. Cut-off read from the data, not from the text of the source: inconclusive = inhibition above about 70% without an active follow-up result; inactive = below that.

Assay: M. tuberculosis growth inhibition, HTS (AID 449762);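 note: bacterial growth assessed after seven days of incubation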
Settings: M. tuberculosis H37Rv growth inhibition, 7H9 media; at 25 µM; stronger effect = higher value

Row | Structure (SMILES) | inhibition
1 | CCOc1ccc(N2C(=O)C3CC(C)=C(C)CC3C2=O)c([N+](=O)[O-])c1 (stereo unspecified) | -11.3%
2 | CCCCCn1c(SC(C)C(C)=O)nc2c1c(=O)[nH]c(=O)n2C (stereo unspecified) | -12.7%
3 | Cc1cc(Cl)c(OCCCN(C)C)c(Br)c1 | 2.02%
4 | COc1cc2[nH]c3c(Cl)ncnc3c2cc1OC | -3.36%
5 | COc1ccc2c([N+](=O)[O-])c(Cl)[nH]c2c1 | -1.29%
6 | CCOC(=O)C1=C(C)OC(N)=C(C#N)C1c1c(C)nn(-c2ccccc2)c1Cl (stereo unspecified) | -3.55%
7 | Cc1ccc2c(c1)nnn2C1CCN(CC(=O)Nc2ccc(F)cc2)CC1 | -1.73%
8 | Cc1ccc2c(c1)nnn2C1CCN(CC(=O)c2ccc(Cl)cc2)CC1 | 2.57%
9 | CCSC(=Nc1ccccc1)C1=C(O)COC1=O | 3.26%
10 | NCC(c1ccc(Cl)cc1Cl)c1c[nH]c2ccccc12 (stereo unspecified) | 34.8%
11 | OC(CNCCc1c[nH]c2ccccc12)c1ccccc1 (stereo unspecified) | -1.92%
12 | COC(=O)c1sc(N)c(C(=O)OC)c1COC(=O)C1CC(=O)N(Cc2ccco2)C1 (stereo unspecified) | -7.71%
13 | CCOc1ccc(CCNS(=O)(=O)c2ccc3c(c2)NC(=O)CO3)cc1OCC | -0.19%
14 | CCOc1ccc(NCc2nc3ccccc3n2CCOc2ccccc2)cc1 | 33.8%
15 | c1ccc(NCc2nc3ccccc3n2CCOc2ccccc2)cc1 | 5.47%
16 | O=[N+]([O-])c1ccc(/C=N/Nc2nc(N3CCCCCC3)nc(N3CCCCCC3)n2)o1 | -9.1%
17 | CCNc1nc(NCC)nc(N/N=C/c2ccccc2)n1 | -2.44%
18 | CC(C)NS(=O)(=O)c1ccc(CCC(=O)N2CCC(C(N)=O)CC2)cc1 | -7.28%
19 | Cc1ccccc1C(=O)Oc1cc(N)n(S(C)(=O)=O)n1 | -5.9%
20 | NCCCn1c(C(=O)c2ccc(Cl)cc2)c2ccc(C(F)(F)F)cc2[n+]1[O-] | 1.61%
21 | NC(=O)CCCn1c(C(=O)c2ccc(Cl)cc2)c2ccc([N+](=O)[O-])cc2[n+]1[O-] | -3.8%
22 | COc1ccc(CCN2CC(C(=O)NCc3ccco3)CC2=O)cc1OC (stereo unspecified) | -1.89%
23 | CCN1CCN(c2ccc(S(=O)(=O)N3CCOCC3)cc2NC(=O)COc2ccc(F)cc2Cl)CC1 | 2.58%
24 | C[C@H](NC(N)=O)C(=O)Nc1ccc(OCc2ccccc2)cc1 | 2.2%
25 | C/C(=N\NC(=O)c1ccccc1F)c1ccc2c(c1)Nc1ccccc1S2 | -0.8%
26 | C/C(=N\NC(=O)c1ccc(C)cc1C)c1ccc2c(c1)Nc1ccccc1S2 | 7.51%
